An excerpt weighted towards active compounds, which were near 3.9% of everything screened.
HSF1 inh = HSF1 inhibitors in luciferase reporter cells, primary screen, cell-based, NIH3T3, luminescence; AID 2098, 2009; activity change, negative = inhibition, % at 7.5 µM (by protocol); NIH3T3-HGL HSE-luciferase, MG132-induced, luminescence 8 h; active compounds read low; actives 0.77% (n = 300,000);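 active = more than half of replicate wells show activity change below -50%, luminescence cut by over half; inconclusive = some wells, but at most half, below -50%; inactive = no replicate well below -50%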;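 also: luciferase reports HSF-1 transcriptional activity via heat shock element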
Wnt act = Wnt/beta-catenin pathway activators, primary screen, cell-based, plate reader, single point; actives 1.2% (n = 300,000); Wnt/beta-catenin reporter cell assay, activator; activation, % at 9.35 µM; in the data active = activation above about 30%, passing the limit was not always enough; inconclusive = no clear call, values can overlap the other calls
HSF1 activator = HSF-1 activators, primary screen, NIH3T3-HGL cells, MG132 stress, luminescence, single point; activation, % at 9 µM; actives 1.7% (n = 300,000); NIH3T3-HGL HSF-1 luciferase reporter, 8 h; 100% = twice DMSO control signal;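 active = mean replicate activation of at least 50% with a set share of replicates each reaching 50%; inconclusive = only one of those two conditions met; inactive = mean below 50% and too few replicates reaching it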
MITF TRPM1 HTS = activators of MITF-driven TRPM1 promoter reporter, primary screen, cell-based, SK-MEL-5, luciferase, single point. activation, % at 12.5 µM. AID 588334, 2011. SK-MEL-5 TRPM1-promoter luciferase, 24 h; % of positive control, neutral wells = 0. actives 0.75% (n = 300,000);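 active = mean activation of at least 80% with every replicate also reaching 80%; inconclusive = mean reaches 80% but some replicate falls short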
esBAF inh = Bmi1 luciferase reporter increase in mESCs, primary screen, esBAF inhibitor project, mouse ES cells, Bmi1 luciferase knock-in, single point. 24 h; 100% = twice the neutral-well signal. reporter increase, % at 12.5 µM. actives 2% (n = 350,000). AID 602393, 2012; in the data active = activation above about 40%; inconclusive = no clear call, values can overlap the other calls;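 also: a rise in the Bmi1 reporter signal indicates esBAF inhibition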
Hits are given with their value; - = inactive; ? = inconclusive; . = no result given.

SMILES	HSF1 inh	Wnt act	HSF1 activator	MITF TRPM1 HTS	esBAF inh
CO[C@@H]1CN(C)C(=O)c2cc(NC(=O)NC(C)C)ccc2OC[C@@H](C)N(S(C)(=O)=O)C[C@H]1C	.	.	.	.	-
COc1ccc2cc(C(=O)NCCc3ccccc3)[nH]c2c1	-	-	-	?	43
C[C@@H](NC(=O)C[C@@H]1CC[C@H]2[C@H](COc3ccc(NC(=O)C4CCOCC4)cc3C(=O)N2C)O1)c1ccccc1	.	.	.	.	-
O=S(=O)(N1CCCCC1)N1CCN(c2ccc(F)cc2)CC1	-70.7	-	-	-	-
Cn1c(C(=O)NC2CCCCC2)cc2c(=O)n3ccccc3nc21	-	-	-	?	-
C/C=C/c1cnc2c(c1)C(=O)N([C@H](C)CO)C[C@@H](C)[C@H](CN(C)C(=O)Nc1ccc(C(F)(F)F)cc1)O2	.	.	.	.	-
c1ccc2c(c1)Nc1cc3ccccc3cc1S2	-	38	.	.	.
CC(C)C1Cc2c(C#N)c(N)n(C)c(=S)c2CO1 (stereo unspecified)	-52	.	-	-	.
O=C(C[C@@H]1CC[C@@H]2[C@H](COC[C@H](O)CN2CC2CCOCC2)O1)N1CCOCC1	.	.	.	.	-
COc1ccc(-c2ncc3ccccn23)cc1OC	-	.	-	-	-
Clc1ccc(COn2nnc3ccccc32)c(Cl)c1	-	-	86	99	?
O=C(C[C@H]1CC[C@@H](NC(=O)Nc2ccc3c(c2)OCO3)[C@H](CO)O1)NCCCN1CCOCC1	.	.	.	.	-
CCOC(=O)c1ccc(Oc2cn[nH]c2-c2ccc(O)cc2O)cc1	-	-	-	-	-
CC(=Nc1ccc(Br)cc1)c1sc2ccccc2c1O	-	-	60	-	-
CC(=O)Nc1ccc(N=Nc2ccccc2)cc1[N+](=O)[O-]	.	-	.	.	56
O=C(C[C@H]1C=C[C@@H](NC(=O)c2ccncc2)[C@H](CO)O1)NCCc1ccncc1	.	.	.	.	-
CSc1cccc(NC(=O)c2cnn3ccccc23)c1	-	40	81	104	.
CCOC(=O)c1cnc2c(-c3ccccc3)c(C)nn2c1N	-	-	-	.	-
COC(=O)/C(=C/c1ccc2c(c1)c1ccccc1n2C)NC(=O)c1ccccc1	-	.	72.8	-	.
COc1ccc2cc3cc(C(=O)NCCN4CCc5ccccc5C4)sc3nc2c1	-	-	74	-	.
O=C(/C=C/Nc1ccc(Br)cn1)c1cccc(OC(F)F)c1	.	-	.	93	68
O=C(NCc1ccco1)c1ccccc1-c1ccccc1	-	-	-	-	-
N#C/C(=C/c1ccccc1)C(=O)NCc1ccccc1	-	-	-	-	-
CC(C)NC(=O)Nc1ccc2c(c1)C(=O)N([C@@H](C)CO)C[C@H](C)[C@H](CN(C)Cc1ccc(C(=O)O)cc1)O2	.	.	.	.	-
COc1ccc(Cc2nc3ccc(C(=O)N4CCOCC4)cc3o2)cc1	-	-	-	95	78
SMILES	HSF1 inh	Wnt act	HSF1 activator	MITF TRPM1 HTS	esBAF inh
CCOC(=O)C1=C(COc2ccccc2)NC(=O)NC1c1ccc(Cl)cc1 (stereo unspecified)	-	-	-	-	-
COc1cc2c(cc1NC(=O)C1CCCO1)oc1ccccc12 (stereo unspecified)	-	-	-	-	57
COc1ccccc1C(=O)C1CCCN(C(=O)c2ccccc2C(C)=O)C1 (stereo unspecified)	-	-	-	-	50
COc1ccc(/C=C/C(=O)Oc2ccc(/C=N/NC(=O)c3ccccc3)cc2)cc1OC	-	.	-	-	47.4
Cc1cc(C)c2[nH]c(=O)c(CN(CC3CCCO3)S(=O)(=O)c3ccc4c(c3)OCCO4)cc2c1 (stereo unspecified)	-	.	59	-	-
COc1ccccc1OCc1nc2ccccc2n1C	-	-	-	-	48
C=CCN1c2ccccc2[C@]23C[C@@H](C(=O)OC)N(C(=O)c4ccc(Br)cc4)C2=NC(C(=O)OC)=C(C(=O)OC)[C@H]13	-69.3	-	-	-	-
CC(=O)Nc1nc(-c2ccc([N+](=O)[O-])cc2)cs1	-	-	-	-	.
Nc1nonc1-n1nnc(C(=O)N/N=C/c2ccc(OCc3cccc(Cl)c3)cc2)c1CN1CCCCC1	-	-	-	106	.
CC(=O)N1CCN(C2=Nc3cccc4cccc2c34)CC1	-	-	-	-	-
C[C@@H]1CN([C@@H](C)CO)C(=O)c2cc(NC(=O)C3CCCCC3)ccc2O[C@@H]1CN(C)C(=O)Nc1cccc2ccccc12	.	.	.	.	-
CC(Sc1ncnc2sc(-c3ccccc3)cc12)C(=O)N1CCNC1=O (stereo unspecified)	.	-	.	-	-
COc1ccccc1OCC(=O)N/N=C/C=C/c1ccc([N+](=O)[O-])o1	-	69	-	-	.
COc1ccc(/C=C/c2ccncc2)cc1	-	46	-	-	53
O=C(NCc1ccco1)c1cc(-c2ccccc2)on1	-	.	-	-	105
Cc1nnc(NC(=O)c2nc(S(=O)(=O)Cc3ccccc3)ncc2Cl)s1	-	-	-	-	-
C[C@@H]1CN([C@H](C)CO)C(=O)Cc2cc(NC(=O)CCC(F)(F)F)ccc2O[C@H]1CN(C)S(=O)(=O)c1ccc(Cl)cc1	.	.	.	.	-
COc1cc(OC)c2c(-c3ccccc3)cc(C3CCCCC3)nc2c1	.	-	.	-	-
S=C(NCCc1ccccc1)NC1CCC(NC(=S)NCCc2ccccc2)CC1 (stereo unspecified)	-	-	-	-	-
COC(=O)C1C(=O)c2c([nH]c(C(=O)OC3CCCC3)c2C)CC1C (stereo unspecified)	-	.	-	107	76
C[C@@H]1CCCCO[C@@H](CN(C)C(=O)NC2CCCCC2)[C@@H](C)CN([C@@H](C)CO)C(=O)c2cc(NC(=O)Nc3cccc4ccccc34)ccc2O1	.	.	.	.	-
C/C=C/c1ccc([C@@H]2[C@H](CO)N(S(C)(=O)=O)[C@H]2CN(CC)C(=O)CC)cc1	.	.	.	.	-
COc1ccc(-c2csc(COC(=O)C(C)(C)C)n2)cc1	-	-	-	-	.
CCOc1ccc(OCc2ccc(C(=O)Nc3ccc(Cl)cn3)o2)cc1	-	-	-	-	-
CC(C)CC#Cc1cnc2c(c1)C(=O)N([C@@H](C)CO)C[C@@H](C)[C@H](CN(C)S(=O)(=O)c1cn(C)cn1)O2	.	.	.	.	-
Cn1cnc(CCNC(=O)C[C@@H]2CC[C@H]3[C@@H](COC[C@H](O)CN3C(=O)Nc3ccccc3)O2)c1	.	.	.	.	-
Cc1ccc(C(=O)NCc2ccc(F)cc2)s1	-	-	-	.	.
CC(C)NC(=O)N(C)C[C@@H]1Oc2ccc(NC(=O)Nc3cccc4ccccc34)cc2CC(=O)N([C@H](C)CO)C[C@H]1C	.	.	.	.	-
CCNc1ccccc(C(=O)/C=C/c2ccc3c(c2)OCO3)c1=O	-	.	72	-	-
